# Assay outcomes deposited in PubChem BioAssay by National Center for Advancing Translational Sciences (NCATS).
# Most compounds without a hit are left out; they make up all but 2.8% or so of the library.
# PTHR1 ag: agonists of human PTHR1 parathyroid hormone receptor | Q03431 | 0.075% of 410,000 active | HEK293 GP2 PTHR1 cells, GloSensor cAMP luminescence, 1 h | Potency, µM (doses to about 115 µM), without a hit: at the highest dose activation, usual class: activators; also: potency is read from the fitted curve at half-maximal effect; nearly all actives have a fitted effect of over 55% in size
#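 HEK-293-derived GP2 cells expressing PTHR1 and a GloSensor cAMP reporter, 3,000/well, plated overnight, given luciferin plus IBMX (each 0.5 mM as added) for 1 h at 37 °C, then compound for 1 h at 37 °C. Luminescence was read after 15 min at room temperature.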
# MBNL1-CUG inh: inhibitors of human MBNL1 binding to CUG repeat RNA; Q9NR56; TR-FRET MBNL1-His/biotin-(CUG)12 binding, 665/545 ratio; Potency, µM (doses to about 57.5 µM), for the others: at the top dose activity change, negative = inhibition, actives largely listed as inhibitors; 0.036% of 280,000 active; AID 2675; active = well fitted inhibition curve with a large enough effect in the signal ratio, with a control signal flat, not every such curve was filed as active; inconclusive = small, poorly fitted or top-dose-only effect, or effect the other way, or a change in a side signal; inactive = no such curve, though single readings can be large or run the other way; the % refers to the signal ratio; also: potency is read from the fitted curve at half-maximal effect; % is scaled to controls: 0 for no effect and ±100 for the full control effect
#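 Compound titration spanned 92 nM–58 uM against the MBNL1-His/biotin-(CUG)12 complex. After 60 min at room temperature with 5 nM streptavidin-XL665 and 0.055 ng/ul terbium anti-His, ratiometric 665/545 nm emission (Ex 340 nm) normalized to controls.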
# DRD3 agonist: agonists of human D3 dopamine receptor; P35462; D3R DiscoveRx beta-arrestin cells, luminescence, 90 min; max activation, %; 0.58% of 410,000 active; in the data active = max activation above about 30%; also: 0% is about no effect
# Target sequence (P35462 whole entry, looked up): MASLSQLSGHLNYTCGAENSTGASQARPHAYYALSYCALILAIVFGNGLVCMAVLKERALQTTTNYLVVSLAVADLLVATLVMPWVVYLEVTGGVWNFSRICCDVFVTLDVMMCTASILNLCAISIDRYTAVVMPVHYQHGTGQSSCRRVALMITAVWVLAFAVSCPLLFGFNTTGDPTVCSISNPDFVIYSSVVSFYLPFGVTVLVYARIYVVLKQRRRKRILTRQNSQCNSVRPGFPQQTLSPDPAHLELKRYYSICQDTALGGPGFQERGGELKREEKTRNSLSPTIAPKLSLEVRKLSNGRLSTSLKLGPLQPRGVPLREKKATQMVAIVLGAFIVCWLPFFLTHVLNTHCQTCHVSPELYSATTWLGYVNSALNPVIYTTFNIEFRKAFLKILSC
#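 Agonist-mode cell screen: cells plated at 1500/well and incubated overnight at 37 °C, then exposed to library compounds for 90 min at 37 °C. Detection reagent was added for 30–60 min at room temperature, and luminescence was read.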
# DRD3 antagonist: D3 dopamine receptor (human) antagonism; P35462; D3R cells, DiscoveRx beta-arrestin luminescence, antagonist mode; active compounds read low; max response, negative = inhibition, %; 2.5% of 360,000 active; AID 652054; in the data active = max response below about -50%; inconclusive = no clear call, values can overlap the other calls; also: % is scaled to controls: 0 for no effect and ±100 for the full control effect
#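 Cells plated overnight at 1500 cells/well, then exposed to library compounds with dopamine controls for 90 minutes at 37 degrees C. DiscoveRx reagent added for 30–60 minutes at room temperature; luminescence read, quantitative HTS format.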
# CBFb RUNX1 block: CBF-beta/RUNX1 interaction disruption; Q01196+Q13951; AlphaScreen CBFb-His/RUNX1-biotin binding, biochemical; Potency, µM (top dose mostly 59.8 µM), for inactives: at the highest dose activity, negative = inhibition, most hits filed as inhibitors; 230,000 tested, under 10 active; also: % of control where 0% means no effect
#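 Interaction loss through any mechanism counts as activity. Pre-formed complex of His-CBF-beta and biotin-RUNX1 (30 nM apiece) is incubated with compound 15 min, then with 50 ng nickel and 50 ng streptavidin beads for 90 min before AlphaScreen detection.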
# Integrin act MD: activates integrin-mediated alleviation for muscular dystrophy | 0.064% of 350,000 active | alpha7betagal myoblasts, beta-gal FDG fluorescence, 48 h | Potency, µM (titrated, usually from 38.3 µM), for inactives: at the highest dose activation, usual class: activators;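 also: potency is read from the fitted curve at half-maximal effect; 100% = response of the positive control SU9516; nearly all actives have a fitted effect of over 60% in size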
#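 Alpha7betagal+/- myoblasts (passage 13) were plated 16-24 hr, then exposed to compounds (1:260 dilution of DMSO stock) for 48 hours at 37C. After MPER lysis, β-galactosidase reporter activity was read as FDG fluorescence (ex 480/em 540) after 30 minutes.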
# * marks the source's active call; other numbers are inactive results; i = inactive; u = inconclusive; x = not tested or not shown; [ ] = dose if it differs, or a comment. Unless noted, calls follow the shape of the dose curve; as a rule, active = well fitted curve in the direction sought with a large enough effect; inconclusive = small, poorly fitted or top-dose-only effect, or another doubt; inactive = no such curve, though single readings can be large; an effect the other way counts as inactive or inconclusive.
SMILES,PTHR1 ag,MBNL1-CUG inh,DRD3 agonist,DRD3 antagonist,CBFb RUNX1 block,Integrin act MD
CCOC(=O)c1oc2ccc(CNCCO)c(Cl)c2c1C,-4%,-5%,-17,-54*,7%,13%
COc1cc([N+](=O)[O-])ccc1NC(=O)NCC1CCN(Cc2ccc(Cl)cc2)CC1,-80%,u,-16,-73*,x,-53%
COc1ccc(C(=O)NCC(=O)NCC2COc3ccccc3O2)cc1 (stereo not drawn),i,-5%,0,-52*,8%,11%
C=CCN1C(=O)S/C(=C/c2ccc(Sc3nc4ccccc4[nH]3)o2)C1=O,-41%,x,51*,38,-12%,-27%
Cc1ccccc1-c1cc(C(=O)Nc2nc3c(s2)CCCC3)c2ccccc2n1,i,1%,-58,-91*,-16%,-32%
Cc1ccc(S(=O)(=O)N(C)c2ccc(C(=O)NCC(c3ccccc3)N3CCCC3)cc2)cc1 (stereo not drawn),i,x,-15,-64*,x,-31%
Cc1cc(S(=O)(=O)Nc2ccc(C(=O)NCCCN3CCOCC3)cc2)ccc1F,i,x,-20,-13,x,16%
O=C(CN1CCCCC1)Nc1ccc(Br)cc1[N+](=O)[O-],-49%,u,-3,-3,-10%,13%
CO[C@H]1/C=C/O[C@@]2(C)Oc3c(C)c(O)c4c(O)c(c(C=NN5CCN(C)CC5)c(O)c4c3C2=O)NC(=O)/C(C)=C\C=C\[C@H](C)[C@H](O)[C@@H](C)[C@@H](O)[C@@H](C)[C@H](OC(C)=O)[C@@H]1C,i,x,-32,u,x,x
Cc1ccc2nc(N3CCN(c4ccc(F)cc4)CC3)c3nnnn3c2c1,-13%,x,30,x,x,x
Cc1cc2n(n1)CCCN2C(=O)Nc1ccc(C)c(Cl)c1,i,x,5,x,x,x
S=c1[nH]nc(-c2cccnc2)n1C1CCCCC1,i,-5%,-5,-6,6%,13%
c1ccc(CC2=NCCN2)cc1,-17%,7%,-1,-5,16%,x
CC1(C)CC(=O)c2cc(C(=O)Nc3ccc(Br)cc3)c(=O)n(-c3ccc(Cl)cc3)c2C1,-19%,x,52*,x,x,x
FC(F)(F)c1cccc(Cc2noc(CN3CCCC3)n2)c1,-18%,-8%,1,-8,12%,-16%
CCC1OC(=O)C[C@@H](O)[C@H](C)[C@@H](O[C@@H]2O[C@H](C)C[C@H](N(C)C)[C@H]2O)[C@@H](CC=O)C[C@@H](C)C(=O)/C=C/[C@]2(C)OC2C1C (stereo partly drawn),x,x,-9,x,x,x
C(=C\c1ccccc1)/CN1CCN(C(c2ccccc2)c2nnnn2C2CCCCC2)CC1 (stereo not drawn),-20%,x,-14,-91*,x,x
COc1ccc(N2C(=O)NC(NC(=O)c3ccncc3)(C(F)(F)F)C2=O)cc1 (stereo not drawn),i,2%,-3,-9,5%,-2%
CC(Cc1cccs1)NC(=O)Nc1ccc(Cl)c(Cl)c1 (stereo not drawn),-29%,-15%,6,u,10%,7%
O=C(Cn1cc(COc2c(F)c(F)cc(F)c2F)nn1)c1ccc(O)cc1,i,x,1,-79*,x,0%
O=C(COc1ccc(F)cc1)NCCN1CCCC1,-20%,-5%,-15,-57*,x,0%
COc1ccccc1N1CCN(Cc2cc(=O)n3ccsc3n2)CC1,-3%[57.5 µM],4%,-15,-30,-3%,-18%
CCSC1=N/C(=C\c2ccc(C(=O)O)cc2)C(=O)S1,i,14%,8,-18,-3%,-7%
O=C1C=C(c2ccc(Oc3ccccc3)cc2)C[C@@H](c2ccc3c(c2)OCO3)C1,-8%,x,3,-24,x,-42%
CCN(CC)CCNC(=O)c1ccc(Sc2ccc(C)cc2)c(NC(C)=O)c1,i,11%,-16,-88*,5%,-44%
SMILES,PTHR1 ag,MBNL1-CUG inh,DRD3 agonist,DRD3 antagonist,CBFb RUNX1 block,Integrin act MD
O=c1n(Cc2ccc([N+](=O)[O-])cc2)c2ccccc2c2nc(-c3ccccc3)nn12,12%,x,53*,x,x,x
CC12CCC=CC1C(c1ccc3ccccc3c1Br)N(Cc1ccccc1)C2=O (stereo not drawn),x,x,x,x,15%,x
COc1cccc(=O)c2c(C)n(-c3cc(C)cc(C)c3)c(C)c12,-22%[57.5 µM],12%,6,-65*,-28%,-5%
Cc1cccc(NC(=O)CSc2nc(-c3ccccc3)c(C#N)c(=O)[nH]2)c1C,-15%[57.5 µM],28%,-5,-63*,7%,14%
NC(=O)CC(NC(=O)Cc1cccc2ccccc12)c1ccc(N2CCN(c3ccccn3)CC2)c([N+](=O)[O-])c1 (stereo not drawn),i,10%,-42,-2,x,-23%
C/C(=N/n1cnnc1)c1cccnc1,16µM*,-2%,-10,53,9%,25%
CC(C)CCn1c(=O)c2sccc2n2c(CCCC(=O)Nc3ccc(C(C)C)cc3)nnc12,i,x,-13,x,x,x
Clc1ccccc1N1CCN(Cc2ccco2)CC1,i,2%,-5,-56*,x,9%
CN(C)c1ccc(-c2nc3ccccn3c2Nc2ccc3c(c2)OCCO3)cc1,-27%,x,9,x,x,x
Cc1ccc(C(c2nnnn2C(C)(C)C)N2CCC(C)CC2)cc1 (stereo not drawn),0%[57.5 µM],-24%,-3,-52*,11%,-30%
Cc1ccc(C(OCCN(C)C)c2cccc(C(F)(F)F)c2)cc1 (stereo not drawn),i,-13%,-11,-76*,3%,-39%
Cc1nc(Cl)c2c(n1)NC1=C(O2)C(=O)CCC1,i,u,3,8,8%,9%
O=S(=O)(c1ccc(NC(=S)N/N=C/c2ccc(O)c(O)c2)cc1)N1CCOCC1,-11%,u,1,-1,-17%,8%
O=C(N/N=C/c1cc([N+](=O)[O-])ccc1O)Nc1ccccc1,-2%,u,-17,-75*,-23%,-10%
O=C(O)c1cc2cccc(S(=O)(=O)N3CCOCC3)c2cc1O,i,42%,12,-54*,-1%,-6%
Cc1c(Cl)cccc1NC(=O)CCn1nc(C)c2c(C)n(-c3ccccc3)nc2c1=O,i,x,-10,x,x,x
O=C1C(Cc2ccccc2)Nc2ncnc(N3CCOCC3)c2N1Cc1ccc(Br)cc1 (stereo not drawn),-4%,x,-27,-66*,x,-24%
